Data taken from PubChem BioAssay (NCATS).
A number with no mark means an inactive call. Calls follow the shape of the dose curve; as a rule, active = well fitted activation curve with a large enough effect; inconclusive = small, poorly fitted or top-dose-only effect; inactive = flat fitted curve, though single readings scatter.

assay: Cellular Toxicity (caspase-3) SHSY5Y (AID 657); conditions: SH-SY5Y caspase-3 activation, DMSO zero, 10 µM staurosporine = 100%; series mostly up to 91.7 µM; caspase-3 activation: at the top concentration
Source text: NIH Chemical Genomics Center [NCGC]
NIH Molecular Libraries Screening Centers Network [MLSCN]
National Institutes of Environmental Health Sciences [NIEHS]
National Toxicology Program [NTP]
We have developed a 1536-well cell-based assay for quantitative high throughput screening (qHTS) against a number of cell lines to determine in vitro caspase 3/7 activity of small molecules. This particular assay uses the SH-SY5Y cell line which is derived from human neuroblastoma.
NCGC Assay Protocol Summary:
The Caspase-Glo 3/7 assay (Promega) is a homogeneous method to measure caspase-3 and caspase-7 activities in cultured cells. The quantitation of caspase 3/7 activity is based on the cleavage of a peptide-aminoluciferin substrate. After caspase cleaves the substrate the free aminoluciferin is liberated and serves as the substrate of luciferase, which generates the light. The luminescent signal is proportional to the amount of caspase 3/7 activity present.
Using the Caspase-Glo 3/7 assay, the amount of caspase 3/7 activity was measured in the SH-SY5Y cell line with complete culture medium following compound treatment for 16 hours. The assay was performed in opaque white 1536-well plates. In the screen, staurosporine and doxorubicin were used as positive controls. Library compounds were measured for their ability to cause the activation of caspase 3/7 in the cell line, as reflected by an increase in luminescence signal, in a concentration-dependent manner. Data were normalized to the controls for basal activity (DMSO only) and 100% stimulation (10 uM staurosporine). AC50 values were determined from concentration-response data modeled with the standard Hill equation.
qHTS protocol for caspase 3/7 assay in SH-SY5Y cells
[Step] [Parameter] [Value] [Description]
1. Reagent; 5 uL; 1500 SH-SY5Y cells/well
2. Time; 5 hr; 37 °C incubation
4. Controls; 23 nL; doxorubicin 7 pM to 100 uM & staurosporine 1.4 pM to 20 uM
5. Time; 16 hr; 37 °C incubation
6. Reagent; 5 uL; Caspase-Glo 3/7 reagent
7. Time; 1 hr; Room Temperature
8. Detection; Luminescence; Viewlux plate reader
Keywords: caspase 3/7, apoptosis, SH-SY5Y cell line, luminescence, NTPHTS, NTPHTS_NCGC, NIEHS, EPA, DSSTox, MLSMR, MLSCN, NIH Roadmap, qHTS, NCGC

Row | Structure (SMILES) | caspase-3 activation
1 | S=C1NCCN1 | 1.18%
2 | O=C(Cl)OCc1ccccc1 | -1.69%
3 | CC(C)(C)OOC(=O)c1ccccc1 | 7.97%
4 | ClCC(Cl)CCl | 1.26%
5 | CN(C)c1ccc(N(C)C)cc1 | -2.37%
6 | Nc1cc(Cl)cc(Cl)c1 | 0.165%
7 | CC(C)(C)c1ccccc1O | -0.767%
8 | Nc1cc(Cl)cc(C(=O)O)c1Cl | 1.3%
9 | COP(=S)(OC)SCn1nnc2ccccc2c1=O | -9.01%
10 | ClCCOCCCl | 0.989%
11 | Cl/C=C\Cl | 1.65%
12 | O=c1ccc(=O)[nH][nH]1 | -0.855%
13 | Cc1ccc(N)c(N)c1 | -8.5%
14 | O=[N+]([O-])c1ccccc1O | -0.911%
15 | CCCCCCCCCCCCCl | 0.6%
16 | Cc1cc(-c2cc(C)c(N)c(C)c2)cc(C)c1N | 0.437%
17 | CCC(Cl)[N+](=O)[O-] (stereo not given) | 0.612%
18 | Cc1cccc(C)c1N | 1.11%
19 | S=c1[nH]c2ccccc2[nH]1 | -0.547%
20 | ClC(Cl)(Cl)C(Cl)(Cl)Cl | -0.962%

Row | Structure (SMILES) | caspase-3 activation
21 | Clc1ccc(Cl)c(Cl)c1 | 1.67%
22 | [O-][Cl+2]([O-])O | 0.518%
23 | CSSC | 1.01%
24 | OCCBr | 0.997%
25 | CCOP(=S)(OCC)SCCSCC | -0.552%
26 | O=C(O)CBr | -2.25%
27 | COC(=O)c1ccccc1N | 1.08%
28 | BrCC(Br)(Br)Br | -0.414%
29 | OCCCCO | -1.16%
30 | Cc1cc(Cl)ccc1O | 0.651%
31 | O=[N+]([O-])c1ccccc1CCl | 2.71%
32 | O=NN1CCCCC1 | 0.139%
33 | Clc1ccc(C(Cl)(Cl)Cl)cc1Cl | 0.75%
34 | CC(C)(C)C(O)(CCc1ccc(Cl)cc1)Cn1cncn1 (stereo not given) | -1.03%
35 | O=[N+]([O-])c1cccc(CCl)c1 | 1.71%
36 | C=CC(=O)OCC(CC)CCCC (stereo not given) | 2.37%
37 | COC(=O)Nc1nc2ccccc2[nH]1 | -0.383%
38 | Nc1ccc(-c2ccccc2)cc1 | 1.75%
39 | CN1CSC(=S)N(C)C1 | 4.78%
40 | CC(C)(Cl)Cl | -0.249%
